Shown are actives, neighbours in structure and some others; about 12% of the full set was active somewhere.
G9a block: qHTS Assay for Inhibitors of Histone Lysine Methyltransferase G9a; Histone-lysine N-methyltransferase EHMT2 (Homo sapiens), Q96KQ7; G9a H3K9 monomethylation, AlphaScreen, 2 h; Potency, µM (highest dose often 102 µM), for the others: top-dose activity, negative = inhibition, hits mostly inhibitors; 8.8% of 350,000 active; further: on the % scale 0 is the no-effect control and ±100 the full control effect; nearly all actives have a fitted effect of over 75% in size
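AlphaScreen read-out: biotin-H3K9 peptide (500 nM) methylation by 20 nM enzyme with 20 uM SAM, 2 h at room temperature after 15 min compound preincubation; anti-monomethyl H3K9 antibody plus donor/acceptor beads, 10 min dark.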
Sfp inh: qHTS Assay for Inhibitors of Bacillus subtilis Sfp phosphopantetheinyl transferase (PPTase); 4'-phosphopantetheinyl transferase ffp (Bacillus subtilis), Q9F4F7; Biochemical Sfp PPTase activity, qHTS; Potency, µM, for inactives: largest response in the series, negative = inhibition, most hits filed as inhibitors; 3.5% of 310,000 active; AID 1490, 2009;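 further: the enzyme is Sfp with the accession as filed and its product quenches rhodamine fluorescence; 0% = enzyme reaction without inhibitor and -100% = no enzyme wells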
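Sfp 15 nM + cpd, 15 min RT; start w/ rhodamine-CoA 5 uM, BHQ-2-YbbR 12.5 uM (final); 50 mM Hepes pH 7.6, 10 mM MgCl2, 0.01% NP-40, 0.01% BSA; read 525/598 nm at 0 and 30 min.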
HP1b chromo inh: HTS for Inhibitors of HP1-beta Chromodomain Interactions with Methylated Histone Tails; AlphaScreen HP1-beta / biotin-H3K9me3 peptide binding; 0.56% of 390,000 active; Potency, µM (doses to about 114 µM), without a hit: top-dose activity change, negative = inhibition, most hits filed as inhibitors; further: nearly all actives have a fitted effect of over 70% in size
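Compound inhibition of the preformed complex between 50 nM HP1-beta and 50 nM biotinylated H3K9me3 peptide was read by AlphaScreen. Buffer was PBS pH 7.4 with 0.01% Tween-20. Incubations ran 30 min at room temperature, with 10 ug/mL donor/acceptor beads.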
BAZ2B block: qHTS Assay for Inhibitors of BAZ2B. Potency, µM (top dose mostly 114 µM), for inactives: top-dose activity change, negative = inhibition, actives largely listed as inhibitors. AlphaScreen BAZ2B-H3K14Ac peptide displacement. 4.4% of 360,000 active. Bromodomain adjacent to zinc finger domain protein 2B (Homo sapiens), Q9UIF8; further: on the % scale 0 is the no-effect control and ±100 the full control effect; nearly all actives have a fitted effect of over 60% in size
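Complex of BAZ2B and biotin-H3K14Ac (50 nM apiece) forms over 30 min at RT, then faces library compounds up to 110 uM for another 30 min; AlphaScreen beads added, 20 min dark incubation, luminescence read.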
JMJD2A Tudor inh: qHTS Assay for Inhibitors of JMJD2A-Tudor Domain | 4.4% of 390,000 active | Lysine-specific demethylase 4A (Homo sapiens), O75164 | Potency, µM (titrated, usually from 114 µM), inactives show top-dose activity change, negative = inhibition, most hits filed as inhibitors | AlphaScreen JMJD2A-Tudor / H3K4me3 peptide binding; further: on the % scale 0 is the no-effect control and ±100 the full control effect; nearly all actives have a fitted effect of over 50% in size
Target sequence (O75164 whole entry, looked up, the tested form may be a part): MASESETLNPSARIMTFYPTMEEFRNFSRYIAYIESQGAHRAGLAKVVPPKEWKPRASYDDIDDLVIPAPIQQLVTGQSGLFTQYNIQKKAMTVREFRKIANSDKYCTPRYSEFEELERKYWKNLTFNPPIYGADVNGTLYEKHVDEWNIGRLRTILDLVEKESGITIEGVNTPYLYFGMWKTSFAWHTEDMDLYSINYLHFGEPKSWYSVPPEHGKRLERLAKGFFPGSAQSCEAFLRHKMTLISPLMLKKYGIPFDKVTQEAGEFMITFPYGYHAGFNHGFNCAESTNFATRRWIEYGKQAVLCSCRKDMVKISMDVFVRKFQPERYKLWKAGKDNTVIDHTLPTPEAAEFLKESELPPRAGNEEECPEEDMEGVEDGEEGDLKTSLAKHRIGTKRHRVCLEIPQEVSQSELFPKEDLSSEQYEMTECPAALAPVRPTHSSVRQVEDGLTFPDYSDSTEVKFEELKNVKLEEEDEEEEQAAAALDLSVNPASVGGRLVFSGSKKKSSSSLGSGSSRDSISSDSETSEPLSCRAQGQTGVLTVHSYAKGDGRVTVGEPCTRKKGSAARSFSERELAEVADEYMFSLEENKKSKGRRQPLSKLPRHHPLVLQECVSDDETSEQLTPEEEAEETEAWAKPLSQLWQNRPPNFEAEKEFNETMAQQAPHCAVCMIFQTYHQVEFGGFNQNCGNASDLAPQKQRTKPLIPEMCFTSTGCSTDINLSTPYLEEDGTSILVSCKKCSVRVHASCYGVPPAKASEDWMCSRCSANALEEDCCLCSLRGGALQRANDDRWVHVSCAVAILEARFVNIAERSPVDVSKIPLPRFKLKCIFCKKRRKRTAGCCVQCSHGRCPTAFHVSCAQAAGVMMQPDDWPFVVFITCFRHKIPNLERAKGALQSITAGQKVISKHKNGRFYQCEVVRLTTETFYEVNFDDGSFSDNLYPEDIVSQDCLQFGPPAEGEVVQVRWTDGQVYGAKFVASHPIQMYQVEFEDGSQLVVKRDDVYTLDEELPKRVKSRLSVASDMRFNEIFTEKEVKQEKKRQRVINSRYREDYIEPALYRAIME
L3MBTL1 inh: qHTS Assay for the Inhibitors of L3MBTL1. AlphaScreen L3MBTL1–H3K9me1 peptide binding. Potency, µM (titrated, usually from 57.1 µM), for the others: top-dose activity, negative = inhibition, usual class: inhibitors. 0.66% of 230,000 active. AID 485360, 2010; further: on the % scale 0 is the no-effect control and ±100 the full control effect; nearly all actives have a fitted effect of over 60% in size
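Read-out is AlphaScreen signal from streptavidin donor and nickel chelate acceptor beads (10 ug/mL final each) bridging L3MBTL1 (50 nM) and biotinylated K9-monomethylated H3(1-15) peptide (75 nM), after 30 min compound exposure at room temperature.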
* = called active by the depositor; [ ] = dose if it differs, or a comment. The call rests on the fitted dose curve; in most records, active means well fitted curve in the direction sought with a large enough effect; inconclusive means small, poorly fitted or top-dose-only effect, or another doubt; inactive means no such curve, though single readings can be large; an effect the other way counts as inactive or inconclusive. Potency means the concentration at half of the fitted maximal effect.

COc1ccc(C2C3C=CCC(C)C3C(=O)N2Cc2ccccc2)cc1Cl (centres undefined) was read as Sfp inh -15.0%, HP1b chromo inh 21.9% and JMJD2A Tudor inh -9.7%.
`Cc1ccc2c(c1)cc(C(=O)Nc1ccccc1C)n2C` gave G9a block 5.0%[59 µM], HP1b chromo inh 15.3%, BAZ2B block -1.2% and JMJD2A Tudor inh -17.5%.
For COc1ccc(Nc2nnc(SC(C(=O)Nc3ccc(OC)c(Cl)c3)c3ccccc3)s2)cc1 (centres undefined) the results were G9a block 20µM*, Sfp inh -2.9%, HP1b chromo inh 0.8%, BAZ2B block -14.1%, JMJD2A Tudor inh -18.5% and L3MBTL1 inh -13.4%.
Cc1nnc(N2CCC(C(=O)NC3CCCCC3)CC2)c2nn(-c3ccc(Cl)cc3)c(C)c12 was read as G9a block -4.7%[59 µM], HP1b chromo inh -0.9%, BAZ2B block -6.2% and JMJD2A Tudor inh -11.7%.
COc1ccc(NC(=O)c2c(NC(=O)CCC(=O)O)sc(-c3ccccc3)c2C)cc1 was read as G9a block 5.62µM*, Sfp inh 15.8µM*, HP1b chromo inh -25.1%, BAZ2B block -33.6%, JMJD2A Tudor inh -19.3% and L3MBTL1 inh -1.4%.
CCN1CCN(c2c(S(=O)(=O)c3ccc(Cl)cc3)cnc3ccccc23)CC1 was read as G9a block -41.2%[59 µM], HP1b chromo inh 2.3%, BAZ2B block -18.2% and JMJD2A Tudor inh -21.1%.
For COc1cc(/C=N\Nc2cc(=O)n(C)c(=O)n2C)ccc1O the results were G9a block 6.1%[59 µM], Sfp inh -5.6%, HP1b chromo inh 13.6%, BAZ2B block -3.9%, JMJD2A Tudor inh -2.6% and L3MBTL1 inh -2.7%.
For COc1ccc(C(=O)Nc2nc(C)cc(C)n2)cc1[N+](=O)[O-] the results were G9a block 7.4%[59 µM], Sfp inh 6.5%, HP1b chromo inh 35.6%, BAZ2B block 0.3%, JMJD2A Tudor inh -7.6% and L3MBTL1 inh 3.4%.
O=C(Oc1cccc2cccnc12)c1cccc(-n2cnnn2)c1 was read as G9a block 5.62µM*, Sfp inh -2.4%, HP1b chromo inh 28.0%, BAZ2B block inconclusive, JMJD2A Tudor inh -26.4% and L3MBTL1 inh 19.9%[11.4 µM].
Screening CC(C)C(=O)N(c1cc2sc(=O)oc2c2ccccc12)S(=O)(=O)c1cccs1 returned G9a block 1.78µM*, Sfp inh 10µM*, HP1b chromo inh -2.2%, BAZ2B block 50.1µM* and JMJD2A Tudor inh inconclusive.
Screening Cc1c(C(=O)O)sc(=S)n1-c1ccccc1 returned G9a block -5.9%, Sfp inh 24.2%, HP1b chromo inh 46.8%, BAZ2B block -9.2%, JMJD2A Tudor inh -16.5% and L3MBTL1 inh 6.3%.
CCC(C)(C)c1ccc(OCCCC[n+]2cccc(C)c2C)c(C(C)(C)CC)c1 was read as Sfp inh 44.7µM*, HP1b chromo inh 26.7%, BAZ2B block -12.4%, JMJD2A Tudor inh -13.6% and L3MBTL1 inh 2.0%.
`O=c1[nH]cnc2c1ncn2C1OC(CO)C(O)C1O` (centres undefined) gave G9a block 23.1%[59 µM], Sfp inh inconclusive, HP1b chromo inh 3.1% and JMJD2A Tudor inh -7.6%.
CNC(=S)N/N=C/c1cc(Br)cc(Br)c1O was read as G9a block -7.2%, Sfp inh -3.9%, HP1b chromo inh inconclusive, BAZ2B block 3.16µM*, JMJD2A Tudor inh 31.6µM* and L3MBTL1 inh 2µM*.
Screening Cc1ccc(NCCN(C)C)c2c(=O)c3cc(O)ccc3sc12 returned HP1b chromo inh inconclusive and JMJD2A Tudor inh 39.8µM*.
`C=CCn1c(SCC(=O)Nc2sccc2C(N)=O)nc2ccccc2c1=O` gave G9a block inconclusive, Sfp inh -1.0%, HP1b chromo inh 6.5%, BAZ2B block -16.6% and JMJD2A Tudor inh -16.5%.
For O=c1[nH]c(=O)c2nnc(N/N=C\c3ccc(O)cc3)nc2[nH]1 the results were G9a block 11.2µM*, Sfp inh inconclusive, HP1b chromo inh 40.3%, BAZ2B block inconclusive and JMJD2A Tudor inh inconclusive.
`CN1CCc2nc3sc(C(=O)Nc4ccccc4C(F)(F)F)c(N)c3cc2C1` gave G9a block 12.6µM*, HP1b chromo inh 13.9%, BAZ2B block inconclusive and JMJD2A Tudor inh inconclusive.
For CCN(CC)CCN1C(=O)C(=O)/C(=C(/O)c2c(C)[nH]c(C(=O)OC)c2C)C1c1ccccc1 (centres undefined) the results were G9a block 7.8%[12.7 µM], Sfp inh 16.8%, HP1b chromo inh 18.3%, BAZ2B block 1.0%, JMJD2A Tudor inh -18.0% and L3MBTL1 inh 10.0%.
`O=C1/C(=C/c2cccnc2)Oc2cc(OS(=O)(=O)c3ccc(Cl)cc3)ccc21` gave G9a block -16.9%, Sfp inh -3.6%, HP1b chromo inh 14.2%, BAZ2B block inconclusive and JMJD2A Tudor inh -14.7%.
Screening Cc1cc(Cl)cc(C)c1OCCCCCn1ccnc1 returned G9a block inconclusive, Sfp inh 9.6%, HP1b chromo inh 20.2%, BAZ2B block 31.6µM*, JMJD2A Tudor inh inconclusive and L3MBTL1 inh -4.6%.
Screening O=C(O)c1ccc2c(c1)[C@@H]1C=CC[C@@H]1[C@H](c1ccccn1)N2 returned HP1b chromo inh inconclusive and JMJD2A Tudor inh 6.31µM*.
`NS(=O)(=O)c1ccc(NC(=S)NCc2ccco2)cc1` gave G9a block 3.16µM*, Sfp inh 20µM*, HP1b chromo inh inconclusive, BAZ2B block inconclusive, JMJD2A Tudor inh -29.1% and L3MBTL1 inh -4.0%.
For O=C(COC(=O)/C=C/c1ccccc1)Nc1cccnc1Cl the results were G9a block 50.1µM*, HP1b chromo inh 21.2%, BAZ2B block 8.3%, JMJD2A Tudor inh 0.7% and L3MBTL1 inh -7.8%.
For COc1ccccc1NC(=O)c1sc2nc(C)c(C(=O)Nc3ccc(C)cc3C)c(-c3ccccc3Cl)c2c1N the results were G9a block 21.6%[59 µM], HP1b chromo inh 127.5%, BAZ2B block 73.6% and JMJD2A Tudor inh 23.5%.
